Measured values from PubChem BioAssay (NCATS).
Unmarked numbers belong to inactive results. Results filed as inconclusive are left out. Where a call stands in place of a potency, no number is given. The source made the active and inactive calls. Unless noted, calls come from the whole dose curve; as a rule, active = well fitted curve in either direction with a large enough effect (not every such curve was filed as active); inconclusive = small, poorly fitted or top-dose-only effect, or another doubt; inactive = flat fitted curve, though single readings scatter.

Legend:
[1] = AP1 Signaling Pathway (AID 357); conditions: ME-180 AP-1-bla reporter, EGF-induced, beta-lactamase ratio, 5 h; at 17.2 µM (top of the series) unless noted;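 note: ME-180 reporter cells stimulated with EGF at its EC50 level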
Outline: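 First, ME-180 AP-1-bla cells were cultured overnight at 37 °C in low-serum Opti-MEM. Next, titrated compounds with EC50 EGF were incubated 5 hours. Finally, CCF4 was added for 2.5 hours and the 460/530 nm ratio recorded.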

[2] = molecular target: Cytochrome P450 1A2 (Homo sapiens) (UniProt P05177); test: p450-cyp1a2 (AID 410; calls by dose curve; note: potency is the fitted concentration of half-maximal effect)
Sequence of Cytochrome P450 1A2 (Homo sapiens) (P05177 whole entry, looked up): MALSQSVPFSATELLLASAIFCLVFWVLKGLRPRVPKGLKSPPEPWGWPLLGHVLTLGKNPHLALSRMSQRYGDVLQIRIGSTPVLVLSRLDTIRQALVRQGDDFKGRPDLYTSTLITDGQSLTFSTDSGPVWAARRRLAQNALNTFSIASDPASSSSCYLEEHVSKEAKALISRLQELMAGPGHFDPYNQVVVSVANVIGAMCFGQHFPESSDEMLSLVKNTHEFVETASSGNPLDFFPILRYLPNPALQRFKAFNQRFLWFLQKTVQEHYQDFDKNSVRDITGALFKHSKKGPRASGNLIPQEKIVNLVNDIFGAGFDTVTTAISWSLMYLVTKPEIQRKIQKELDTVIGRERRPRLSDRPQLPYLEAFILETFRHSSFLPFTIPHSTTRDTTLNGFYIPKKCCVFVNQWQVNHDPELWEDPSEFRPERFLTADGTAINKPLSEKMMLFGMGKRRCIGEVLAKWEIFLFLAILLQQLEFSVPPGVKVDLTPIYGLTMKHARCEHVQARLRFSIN
Outline: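 Luminescent readout of luciferin formed from Luciferin-ME by human CYP1A2; data normalized against complete inhibition by 57 uM furafylline. Enzyme 20nM, substrate 100uM at Km, 100mM KPO4 buffer, 60 min reaction at room temperature.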

[3] = NFAT Signaling Pathway (AID 444); conditions: Jurkat NFAT-bla M1, carbachol, beta-lactamase ratio, 5 h; at 17.2 µM (top of the series) unless noted;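 note: carbachol stimulus at about its EC50 of 1 µM final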
Outline: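 Jurkat cells with NFAT-driven β-lactamase reporter and co-expressed M1 receptor, stimulated with carbachol (final 1 uM, ~EC50), compound titration, 5 h at 37 °C. CCF4 loaded 1 h at RT; 460/530 nm ratio gave %activity and AC50.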

[4] = Stat Signaling Pathway (AID 446);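 note: ME-180 cervical cancer cells given 40 pM IL-6 alongside compound; SIE-controlled beta-lactamase reporter measured as 460/530 nm FRET emission ratio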
Outline: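 ME-180 SIE-bla cells; overnight plating; cpd + IL-6 40 pM, 5 h, 37 C; LiveBLAzer 2.5 h RT; 460/530 nm emission ratio. Normalized to 300 pM IL-6 and 125 nM JAK inhibitor controls.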

[5] = molecular target: Glucocorticoid receptor (Homo sapiens) (UniProt P04150); test: GR-GFP Redistribution (AID 450;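 active = compounds whose dose series gives a full or clear partial fitted curve of increased nuclear translocation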; note: potency is the fitted concentration of half-maximal effect); conditions: U2OS GR-GFP nuclear translocation, laser cytometry, 2 h
Sequence of Glucocorticoid receptor (Homo sapiens) (P04150 whole entry, looked up, the tested form may be a part): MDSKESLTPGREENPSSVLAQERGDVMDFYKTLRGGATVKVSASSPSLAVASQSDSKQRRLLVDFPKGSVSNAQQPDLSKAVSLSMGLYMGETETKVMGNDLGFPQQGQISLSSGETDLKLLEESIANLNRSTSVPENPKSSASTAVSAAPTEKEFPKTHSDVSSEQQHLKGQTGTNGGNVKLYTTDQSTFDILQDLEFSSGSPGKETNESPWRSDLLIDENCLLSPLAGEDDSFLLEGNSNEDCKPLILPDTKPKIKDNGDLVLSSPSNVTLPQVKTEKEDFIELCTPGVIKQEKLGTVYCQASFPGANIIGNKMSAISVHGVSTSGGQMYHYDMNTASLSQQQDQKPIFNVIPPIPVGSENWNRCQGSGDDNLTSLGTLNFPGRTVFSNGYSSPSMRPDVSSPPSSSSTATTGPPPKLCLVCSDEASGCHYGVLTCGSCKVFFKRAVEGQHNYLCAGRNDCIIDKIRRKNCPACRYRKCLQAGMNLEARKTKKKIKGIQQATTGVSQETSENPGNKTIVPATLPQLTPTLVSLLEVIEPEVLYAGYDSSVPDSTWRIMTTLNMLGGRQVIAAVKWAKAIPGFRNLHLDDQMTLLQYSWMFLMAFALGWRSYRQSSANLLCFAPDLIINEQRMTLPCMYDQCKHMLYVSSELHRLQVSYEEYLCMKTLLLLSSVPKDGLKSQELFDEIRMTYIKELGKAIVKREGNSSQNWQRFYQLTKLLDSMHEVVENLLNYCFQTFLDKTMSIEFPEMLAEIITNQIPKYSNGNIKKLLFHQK

[6] = molecular target: Glucocorticoid receptor (Homo sapiens) (UniProt P04150); test: GR-EFC Redistribution (AID 451; calls by dose curve; note: potency is the fitted concentration of half-maximal effect); conditions: CHO-K1 GR-EFC translocation, beta-gal luminescence, 2 h
Outline: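 CHO-K1 cells expressing nuclear EA and GR-ED fragments of b-gal; compounds titrated up to 46 uM final, 2 h at 37 C. GR nuclear translocation read as complemented b-gal luminescence after 1 h RT detection.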

[7] = molecular target: 3',5'-cyclic-AMP phosphodiesterase 4B (Homo sapiens) (UniProt Q07343); test: qHTS Assay for Inhibitors of PDE-IV (AID 607; active = well fitted activation curve with a large enough effect in the main read-out, with a control signal flat, not every such curve was filed as active)
Sequence of 3',5'-cyclic-AMP phosphodiesterase 4B (Homo sapiens) (Q07343 whole entry, looked up): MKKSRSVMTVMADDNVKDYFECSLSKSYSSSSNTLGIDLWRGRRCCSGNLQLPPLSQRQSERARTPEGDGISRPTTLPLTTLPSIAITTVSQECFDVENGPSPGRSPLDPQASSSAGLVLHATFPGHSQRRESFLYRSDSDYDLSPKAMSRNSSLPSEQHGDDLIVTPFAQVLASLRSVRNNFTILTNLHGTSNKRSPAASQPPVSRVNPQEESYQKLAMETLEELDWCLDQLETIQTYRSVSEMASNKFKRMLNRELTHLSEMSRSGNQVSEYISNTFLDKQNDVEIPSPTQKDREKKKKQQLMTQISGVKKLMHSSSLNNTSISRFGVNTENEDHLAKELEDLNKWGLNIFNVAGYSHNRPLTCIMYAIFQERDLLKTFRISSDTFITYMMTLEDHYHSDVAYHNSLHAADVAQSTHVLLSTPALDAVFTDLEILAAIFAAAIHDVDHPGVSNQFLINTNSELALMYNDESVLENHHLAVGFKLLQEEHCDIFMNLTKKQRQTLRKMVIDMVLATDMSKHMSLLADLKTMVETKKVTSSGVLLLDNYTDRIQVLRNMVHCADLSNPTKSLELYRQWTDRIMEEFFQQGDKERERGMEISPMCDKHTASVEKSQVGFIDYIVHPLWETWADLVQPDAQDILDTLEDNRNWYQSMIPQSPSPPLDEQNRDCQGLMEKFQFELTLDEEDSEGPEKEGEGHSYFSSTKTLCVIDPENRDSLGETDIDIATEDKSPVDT
Outline: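 ACTOne HEK293 cells carry a modified cAMP-gated CNG channel and express endogenous PDE4; plated 1000 cells/well, compounds up to 22.9 uM final. Membrane-potential dye fluorescence (ex 535/em 590) was read; parental cells received 10 uM forskolin + 100 uM RO 20-1724.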

[8] = molecular target: Guanine nucleotide-binding protein G(i) subunit alpha-1 (Homo sapiens) (UniProt P63096); test: qHTS Assay for Inhibitors of RGS12 GoLoco Motif Activity (Green Fluorophore) (AID 879; active = well fitted curve in the direction sought with a large enough effect; an effect the other way counts as inactive or inconclusive;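 note: negative values mean loss of peptide binding seen as reduced polarization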)
Sequence of Guanine nucleotide-binding protein G(i) subunit alpha-1 (Homo sapiens) (P63096 whole entry, looked up): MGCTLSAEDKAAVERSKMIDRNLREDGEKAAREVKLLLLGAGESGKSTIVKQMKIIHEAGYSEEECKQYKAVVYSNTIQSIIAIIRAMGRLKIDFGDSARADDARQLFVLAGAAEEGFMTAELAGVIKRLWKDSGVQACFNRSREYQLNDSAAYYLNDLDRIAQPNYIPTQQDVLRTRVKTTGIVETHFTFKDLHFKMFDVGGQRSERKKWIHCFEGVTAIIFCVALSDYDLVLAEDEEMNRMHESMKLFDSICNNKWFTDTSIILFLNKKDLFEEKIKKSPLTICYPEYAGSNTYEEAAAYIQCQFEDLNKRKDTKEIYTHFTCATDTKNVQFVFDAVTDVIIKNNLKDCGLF
Outline: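 Fluorescence polarization assay: 50 nM Gαi1 with 10 nM FITC-labeled RGS12 GoLoco peptide in 10 mM Tris pH 7.5, 150 mM NaCl, 0.1 mM GDP, 0.05% NP40, 10 min at room temperature with compound.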

[9] = qHTS Assay for Identification of Small Molecule Antagonists for Thrombopoietin (TPO) Signaling Pathway (AID 918; active = well fitted curve in the direction sought with a large enough effect; an effect the other way counts as inactive or inconclusive; note: potency is the fitted concentration of half-maximal effect; nearly all actives have a fitted effect of over 60% in size); conditions: TPO-dependent cell signaling reporter, antagonist mode
Outline: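 Ba/F3 (murine, hTPO-R, GPIIb-luc reporter); overnight IL-3 withdrawal; cpd + TPO 26 pM final (EC50); 24 h 37 C/5% CO2; Steadylite luminescence after 10 min RT.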

[10] = molecular target: Muscarinic acetylcholine receptor M1 (Rattus norvegicus) (UniProt P08482); test: qHTS Assay for Antagonists of Acetylcholine Muscarinic M1 Receptor: Kinetic Measurement of Intracellular Calcium Response (AID 943; active = well fitted curve in the direction sought with a large enough effect; an effect the other way counts as inactive or inconclusive;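 note: Fluo-4 calcium signal as peak divided by basal fluorescence over 4 min; nearly all actives have a fitted effect of over 75% in size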)
Sequence of Muscarinic acetylcholine receptor M1 (Rattus norvegicus) (P08482 whole entry, looked up): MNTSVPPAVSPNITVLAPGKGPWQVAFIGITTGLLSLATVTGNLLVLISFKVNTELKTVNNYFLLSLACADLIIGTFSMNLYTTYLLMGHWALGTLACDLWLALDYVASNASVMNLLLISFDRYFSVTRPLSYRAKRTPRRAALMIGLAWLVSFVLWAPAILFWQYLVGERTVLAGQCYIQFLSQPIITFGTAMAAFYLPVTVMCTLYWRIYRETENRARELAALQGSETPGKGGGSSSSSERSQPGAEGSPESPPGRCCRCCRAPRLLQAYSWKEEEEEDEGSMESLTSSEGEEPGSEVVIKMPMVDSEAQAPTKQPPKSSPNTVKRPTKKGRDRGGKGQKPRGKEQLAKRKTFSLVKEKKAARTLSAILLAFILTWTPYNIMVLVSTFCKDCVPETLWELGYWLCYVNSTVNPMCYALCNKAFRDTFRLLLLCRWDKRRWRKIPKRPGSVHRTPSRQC
Outline: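 Rat M1-CHO cells, 2000/well, overnight → Fluo-4 no-wash dye with probenecid, 1 h 37C → compound 10 min, room temp → basal read 6 s → carbachol EC80 (100 nM) → 4 min kinetic read; peak/basal.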

[11] = molecular target: Muscarinic acetylcholine receptor M1 (Rattus norvegicus) (UniProt P08482); test: qHTS Assay for Antagonists of Acetylcholine Muscarinic M1 Receptor: Measurement of IP-One Response (AID 944; active = well fitted curve in the direction sought with a large enough effect; an effect the other way counts as inactive or inconclusive; note: nearly all actives have a fitted effect of over 75% in size)
Outline: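 M1-CHO (rat), 2000 cells/well, overnight recovery; cpd 10 min; carbachol EC80 (200 nM), 30 min, HEPES buffer + 50 mM LiCl pH 7.4; IP-One HTRF, Ex 337, Em 620/665 nm.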

[12] = molecular target: Pyruvate kinase PKM (Homo sapiens) (UniProt P14618); test: qHTS Assay for Activators of Human Muscle Pyruvate Kinase (AID 954; active = well fitted curve in the direction sought with a large enough effect, not every such curve was filed as active)
Sequence of Pyruvate kinase PKM (Homo sapiens) (P14618 whole entry, looked up): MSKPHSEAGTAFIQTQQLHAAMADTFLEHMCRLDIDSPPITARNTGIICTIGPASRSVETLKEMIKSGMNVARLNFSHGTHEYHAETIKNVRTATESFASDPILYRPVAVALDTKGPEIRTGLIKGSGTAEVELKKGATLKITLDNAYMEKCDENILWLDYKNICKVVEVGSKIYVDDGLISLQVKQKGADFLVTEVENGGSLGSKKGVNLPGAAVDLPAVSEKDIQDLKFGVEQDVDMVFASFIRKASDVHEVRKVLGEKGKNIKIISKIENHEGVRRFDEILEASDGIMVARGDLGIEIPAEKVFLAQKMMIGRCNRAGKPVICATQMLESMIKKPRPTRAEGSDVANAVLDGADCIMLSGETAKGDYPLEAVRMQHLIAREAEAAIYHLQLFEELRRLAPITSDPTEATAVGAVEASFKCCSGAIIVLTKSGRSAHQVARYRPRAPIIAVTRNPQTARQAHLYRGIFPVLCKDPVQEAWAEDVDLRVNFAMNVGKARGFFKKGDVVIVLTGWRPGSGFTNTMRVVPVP
Outline: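 Luminescence from a luciferase ATP-detection/stop reagent reported PKM2 activity. Reactions contained 0.1 nM purified human enzyme, 0.5 mM PEP, 0.1 mM ADP and 7 mM MgCl2 at pH 7.2, run 1 h at RT.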

[13] = molecular target: Alpha-galactosidase (Coffea arabica) (UniProt Q42656); test: Counterscreen for Glucocerebrosidase Inhibitors: qHTS Assay for Coffee Bean alpha-Galactosidase at pH 4.5 (AID 957; active = well fitted curve in the direction sought with a large enough effect; an effect the other way counts as inactive or inconclusive)
Sequence of Alpha-galactosidase (Coffea arabica) (Q42656 whole entry, looked up): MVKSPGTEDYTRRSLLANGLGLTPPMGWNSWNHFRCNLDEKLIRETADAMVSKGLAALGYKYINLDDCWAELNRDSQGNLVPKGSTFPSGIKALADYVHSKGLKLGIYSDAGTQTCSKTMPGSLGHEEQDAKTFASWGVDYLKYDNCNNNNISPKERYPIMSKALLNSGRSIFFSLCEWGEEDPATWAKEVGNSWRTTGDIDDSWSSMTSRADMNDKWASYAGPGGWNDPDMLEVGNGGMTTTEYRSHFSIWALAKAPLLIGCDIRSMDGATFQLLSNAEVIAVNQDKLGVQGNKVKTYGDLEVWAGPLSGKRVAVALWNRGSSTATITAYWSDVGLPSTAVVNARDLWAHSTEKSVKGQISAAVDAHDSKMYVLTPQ
Outline: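 Coffee bean alpha-galactosidase 2 nM, substrate 4-MU-alpha-Gal 80 uM, pH 4.5 citrate/Tween-20, 20 min RT. Cpd titration 0.7 nM–77 uM. Stop pH 10, fluorescence 365/440 nm; Hill-equation AC50.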

[14] = molecular target: Alpha-galactosidase A (Homo sapiens) (UniProt P06280); test: Counterscreen for Glucocerebrosidase Inhibitors: qHTS Assay for Human alpha-Galactosidase at pH 4.5 (AID 992; active = well fitted curve in the direction sought with a large enough effect; an effect the other way counts as inactive or inconclusive)
Sequence of Alpha-galactosidase A (Homo sapiens) (P06280 whole entry, looked up): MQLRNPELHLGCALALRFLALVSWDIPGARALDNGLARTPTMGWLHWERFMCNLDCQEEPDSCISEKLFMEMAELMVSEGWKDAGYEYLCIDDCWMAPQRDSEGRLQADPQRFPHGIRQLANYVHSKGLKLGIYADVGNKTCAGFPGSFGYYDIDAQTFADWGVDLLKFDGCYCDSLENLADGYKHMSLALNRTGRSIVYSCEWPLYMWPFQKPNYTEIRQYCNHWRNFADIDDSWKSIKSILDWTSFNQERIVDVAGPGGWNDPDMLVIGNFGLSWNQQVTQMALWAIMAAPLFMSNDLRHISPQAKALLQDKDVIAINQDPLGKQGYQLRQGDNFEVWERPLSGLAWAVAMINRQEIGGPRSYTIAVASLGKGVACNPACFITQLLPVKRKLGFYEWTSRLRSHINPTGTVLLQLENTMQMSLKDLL
Outline: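 Enzyme at 2 nM final was combined with compound (0.7 nM to 77 uM) and 80 uM 4-methylumbelliferyl alpha-D-galactopyranoside in 50 mM citric acid, 0.005% Tween-20, pH 4.5. After 20 min at room temperature, fluorescence was read (Ex 365/Em 440 nm); AC50 came from Hill fits.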

[15] = molecular target: Alpha-galactosidase (Coffea arabica) (UniProt Q42656); test: Counterscreen for Glucocerebrosidase Inhibitors: qHTS Assay for Coffee Bean alpha-Galactosidase at pH 5.9 (AID 998; active = well fitted curve in the direction sought with a large enough effect; an effect the other way counts as inactive or inconclusive)
Outline: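 Green coffee bean enzyme (2 nM) with 4-methylumbelliferyl alpha-D-galactopyranoside (80 uM) in 50 mM citric acid, 0.005% Tween-20, pH 5.9, 20 min at room temperature; compounds 0.7 nM–77 uM. Stopped at pH 10, fluorescence Ex365/Em440; Hill-fit AC50.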

[16] = molecular target: Mitogen-activated protein kinase 10 (Mus musculus) (UniProt Q61831); test: JNK3 AlphaScreen Assay (AID 530);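 note: kinase came from lysate of stimulated human HepG2 cells; signal reports phosphorylation of biotinylated GST-cJun 1-79 at Ser73 with 10 µM ATP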
Outline: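 Pre-activated (IL-1β/TNFα) JNK3 in HepG2 lysates phosphorylates biotin-GST-cJun(1-79), 10 uM ATP; anti-phospho-cJun(Ser73) AlphaScreen read at room temperature, pH 7.6 Tris buffer. Compounds pre-incubated 15 min as titrations.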

[17] = molecular target: Cytochrome P450 2C9 (Homo sapiens) (UniProt P11712); test: qHTS Assay for Inhibitors and Substrates of Cytochrome P450 2C9 (AID 883; active = well fitted curve in the direction sought with a large enough effect; an effect the other way counts as inactive or inconclusive; note: nearly all actives have a fitted effect of over 60% in size)
Sequence of Cytochrome P450 2C9 (Homo sapiens) (P11712 whole entry, looked up): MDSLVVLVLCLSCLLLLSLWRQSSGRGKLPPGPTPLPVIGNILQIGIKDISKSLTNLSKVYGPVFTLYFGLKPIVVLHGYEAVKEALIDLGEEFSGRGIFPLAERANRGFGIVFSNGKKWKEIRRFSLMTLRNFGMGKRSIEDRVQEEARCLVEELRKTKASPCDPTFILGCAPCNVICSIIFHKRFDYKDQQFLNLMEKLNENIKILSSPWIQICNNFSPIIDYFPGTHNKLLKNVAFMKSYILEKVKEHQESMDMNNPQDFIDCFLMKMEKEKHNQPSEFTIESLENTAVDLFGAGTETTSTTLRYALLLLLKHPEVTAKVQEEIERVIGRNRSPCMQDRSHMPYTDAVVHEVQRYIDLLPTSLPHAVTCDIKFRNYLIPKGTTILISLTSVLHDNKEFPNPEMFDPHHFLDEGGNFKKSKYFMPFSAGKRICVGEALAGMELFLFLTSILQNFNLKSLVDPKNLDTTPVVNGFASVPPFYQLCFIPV
Outline: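 Signal: luciferase luminescence reporting luciferin produced by CYP2C9. Conditions: 10nM enzyme, Luciferin-H 100uM at KM, 25mM KPO4, 37C, 60 min NADPH-driven reaction. Reference: 57uM sulphaphenazole as 100% inhibition.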

[18] = molecular target: Cytochrome P450 2C19 (Homo sapiens) (UniProt P33261); test: qHTS Assay for Inhibitors and Substrates of Cytochrome P450 2C19 (AID 899; active = well fitted curve in the direction sought with a large enough effect; an effect the other way counts as inactive or inconclusive; note: potency is the fitted concentration of half-maximal effect; nearly all actives have a fitted effect of over 60% in size)
Outline: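 Signal comes from luciferase acting on luciferin released by CYP2C19-mediated hydroxylation of Luciferin-H EGE, 10uM (KM). Assay mix: 5nM enzyme, 50mM KPO4; 60 min at 37C with NADPH regeneration. Data normalized against 57uM ketoconazole.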

[19] = molecular target: Cytochrome P450 3A4 (Homo sapiens) (UniProt P08684); test: qHTS Assay for Activators of Cytochrome P450 3A4 (AID 885; active = well fitted curve in the direction sought with a large enough effect; an effect the other way counts as inactive or inconclusive; note: nearly all actives have a fitted effect of over 65% in size)
Outline: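 20nM CYP3A4 + 25uM Luciferin-PPXE (=KM), 200mM KPO4; cpd 10 min RT; NADPH regen, 60 min RT; stop w/ detection buffer, 20 min; luminescence. Normalized to 57 uM ketoconazole.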

[20] = molecular target: Cytochrome P450 2D6 (Homo sapiens) (UniProt P10635); test: qHTS Assay for Inhibitors and Substrates of Cytochrome P450 2D6 (AID 891; active = well fitted curve in the direction sought with a large enough effect; an effect the other way counts as inactive or inconclusive; note: potency is the fitted concentration of half-maximal effect; nearly all actives have a fitted effect of over 60% in size)
Outline: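 Human CYP2D6 (5 nM) with 30 uM Luciferin-ME EGE (at Km) in 100 mM KPO4, compound preincubated 10 min, then NADPH regeneration system for 60 min at room temperature. Luciferin read by luminescence; normalized to 1.43 uM quinidine.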

[21] = qHTS Assay for Identification of Small Molecule Antagonists for NFkB Signaling Pathway (AID 895; active = well fitted inhibition curve with a large enough effect in the signal ratio, with a control signal flat, not every such curve was filed as active; the % refers to the signal ratio)
Outline: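 ME-180 NFkB-bla cells (beta-lactamase under NFkB response element), plated overnight, treated with compound then 10 pM TNF alpha (about EC50) for 5 hrs at 37 C. LiveBLAzer FRET read at 460/530 nm emission, 405 nm excitation.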

[22] = qHTS Assay for Identification of Small Molecule Agonists for Thrombopoietin (TPO) Signaling Pathway (AID 917; active = well fitted curve in the direction sought with a large enough effect; an effect the other way counts as inactive or inconclusive)
Outline: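 We measured Glycoprotein IIb promoter–luciferase output in IL-3-starved Ba/F3 murine cells expressing the human TPO receptor after 24 hrs at 37 C with compounds and 26 pM TPO.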

In the case of `N[C@@H]1CCc2cc(O)c(O)cc2C1`, the activity change, negative = inhibition [1] was -9.85% [at 38 µM], the Potency [2] was “inactive” and the activity change, negative = inhibition [3] was -2.09% [at 38 µM]. For the same compound, the outcome [4] was “inactive”, the Potency [5] was over 46 µM and the Potency [6] was over 46 µM. For the same compound, the outcome [7] was “inactive”, the Potency [8] was “inactive” and the Potency [9] was 10 µM (active). The Potency [10] was “inactive”, the Potency [11] was “inactive” and the outcome [12] was “inactive”. For the same compound, the outcome [13] was “inactive”, the outcome [14] was “inactive” and the outcome [15] was “inactive”.
With `COc1cccc(-n2c(C)nc3ccccc3c2=O)c1` the activity change, negative = inhibition [1] was 10.2%, the activity change, negative = inhibition [3] was 3.48% and the outcome [4] was “inactive”.
In the case of `CCCCc1nc2ccccc2c(=O)n1-c1ccccc1O`, the activity change, negative = inhibition [1] was -4.36%, the activity change, negative = inhibition [3] was -4.7% and the outcome [4] was “inactive”.
For `CCCCNC(=O)Nc1ccc(C(O)(C(=O)OCC)C(F)(F)F)cc1` (stereo not given), the activity change, negative = inhibition [1] was -5.83%, the activity change, negative = inhibition [3] was 30% and the outcome [4] was “inactive”.
With `O=C(CCCN1CCC2(CC1)C(=O)N(CCc1ccc(N=C=S)cc1)CN2c1ccccc1)c1ccc(F)cc1` the activity change, negative = inhibition [1] was -2.99% [at 38 µM], the Potency [2] was “inactive” and the outcome [4] was “inactive”. The Potency [5] was over 46 µM, the Potency [6] was over 46 µM and the outcome [16] was “inactive”. The outcome [7] was “inactive”, the Potency [17] was “inactive” and the Potency [18] was 3.16 µM (active).
In the case of `NCC[Se][Se]CCN`, the activity change, negative = inhibition [1] was 19.7% [at 7.69 µM], the Potency [2] was 3.16 µM (active) and the outcome [4] was “inactive”. It also gave a Potency [5] of over 46 µM, a Potency [6] of over 9.22 µM and an activity change, negative = inhibition [16] of -20.9% [at 11.4 µM]. The outcome [7] was “inactive”.
With `CCCN1CCc2cccc3c2[C@@H]1Cc1ccc(O)c(O)c1-3` the activity change, negative = inhibition [1] was 6.42% [at 38 µM], the Potency [2] was 3.98 µM (active) and the outcome [4] was “inactive”. The Potency [6] was over 46 µM, the outcome [7] was “inactive” and the Potency [19] was “inactive”. For the same compound, the Potency [9] was 12.6 µM (active), the Potency [11] was “inactive” and the outcome [12] was “inactive”. For the same compound, the outcome [13] was “inactive”, the outcome [14] was “inactive” and the outcome [15] was “inactive”.
For `COc1ccc2[nH]c3c(c2c1)CCN=C3C`, the activity change, negative = inhibition [1] was -4.7%, the Potency [2] was 1.58 µM (active) and the outcome [4] was “inactive”. For the same compound, the Potency [5] was over 20.6 µM, the Potency [6] was over 20.6 µM and the outcome [7] was “inactive”. For the same compound, the Potency [20] was 0.631 µM (active).
For `CCN1C[C@]2(C)CC[C@@H](O)[C@]34[C@@H]5CC6[C@@H](OC)C[C@@](O)([C@H]5[C@@H]6O)[C@@H](C[C@@H]23)[C@H]14`, the activity change, negative = inhibition [1] was 5.54% [at 38 µM], the Potency [2] was “inactive” and the activity change, negative = inhibition [3] was 6.29% [at 38 µM]. For the same compound, the outcome [4] was “inactive”, the Potency [5] was over 46 µM and the Potency [6] was over 46 µM. For the same compound, the outcome [7] was “inactive”, the Potency [8] was “inactive” and the Potency [21] was “inactive”. For the same compound, the outcome [22] was “inactive”, the Potency [10] was “inactive” and the Potency [11] was “inactive”. For the same compound, the outcome [12] was “inactive”, the outcome [13] was “inactive” and the outcome [14] was “inactive”. The outcome [15] was “inactive”.
